Hit rate of the full screen: of about 94,000 compounds, about 6,200 (6.6%) were called active. Roughly 31% stayed inconclusive and do not appear here. Calls follow the shape of the dose curve; as a rule, active = well fitted inhibition curve with a large enough effect; inconclusive = small, poorly fitted or top-dose-only effect; inactive = flat fitted curve, though single readings scatter. What follows is part of a selection rich in actives, with near analogues and random picks from the rest.
assay: Cytotoxic Profiling in HEK 293 Cell Line of Diverse Libraries Using Quantitative High-Throughput Screening; conditions: HEK 293 viability, ATP luminescence (CellTiter-Glo), 48-72 h; series mostly up to 115 µM; activity change, negative = cytotoxicity: at the top concentration; also: nearly all actives have a fitted effect of over 60% in size
Outline: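 HEK 293 seeded at 250 cells/well receive compound via pintool. After 48 or 72 hr at 37 degree Celsius, 5% CO2 and 95% humidity, CellTiter-Glo is dispensed and luminescence read following 10 min at room temperature.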
% is scaled to controls: 0 for no effect and ±100 for the full control effect; potency is read from the fitted curve at half-maximal effect.

| Compound | activity change, negative = cytotoxicity | Potency | outcome |
| --- | --- | --- | --- |
| O=C(NCC1CC1)C1CCCN(C2CCN(Cc3ccncc3)CC2)C1 (stereo not given) | -7.71% (inactive) |  |  |
| CCOCCOC1CCN(C(=O)NCc2ccc(C)cc2)CC1 |  |  | inactive |
| O=C(C1CCOCC1)N1CCOC[C@H](Oc2ccccc2)C1 | -1.74% [at 172 µM] (inactive) |  |  |
| Cc1nn(CCO)cc1-c1c(-c2ccccc2)ncn1CC(=O)O | -9.19% (inactive) |  |  |
| CN1Cc2ncnc(NCc3cccs3)c2CN(c2ccccc2)C1=O | -16.5% (inactive) |  |  |
| O=C(NC1CCNC1)C1CCN(c2nc(-c3ccccc3)nc3c2CCC3)CC1 (stereo not given) |  | 35.5 µM (active) |  |
| CCOC(=O)C1=CN(CC(=O)Nc2ccccc2F)S(=O)(=O)N=C1C | 9.12% (inactive) |  |  |
| O=C(CCCc1ccccc1)Nc1ccc(-c2nnc3n2CCCC3)cc1 | -2.04% (inactive) |  |  |
| O=C(NCCC1CCN(C(=O)Nc2cc(F)ccc2F)CC1)c1cc(F)ccc1F | -7.51% (inactive) |  |  |
| O=C(c1cccnc1)N1C[C@@H](F)[C@@H](OCc2nc3ccc(C(F)(F)F)cc3[nH]2)C1 | -27.9% [at 172 µM] (inactive) |  |  |
| Cc1ccc(S(=O)(=O)N2CC[C@H](c3nnc(-c4ccccc4)o3)C2)cc1 | -21.2% [at 172 µM] (inactive) |  |  |
| CC1(C)[C@H](Cc2cc(-c3ccccc3)on2)C[C@@H]1NS(C)(=O)=O |  | 89.1 µM (active) |  |
| O=C(NCc1cccc(F)c1)C1CN(c2ccccc2)C(=O)N1 (stereo not given) | 4.55% [at 172 µM] (inactive) |  |  |
| Cn1nnc(-c2ccc(C(=O)N[C@H]3C[C@@H]4OCC[C@H]34)cc2)n1 | -8.99% (inactive) |  |  |
| CN(Cc1cccnc1)C(=O)CCC[C@@H]1[C@H]2CCCN3CCC[C@@H](CN1C(=O)c1cccnc1)[C@@H]23 | -1.49% (inactive) |  |  |
| CC1=C[C@@H](CNCC(C)C)[C@H](C(C)C)C[C@H]1Cc1nc2c(C)cccc2[nH]1 |  | 39.8 µM (active) |  |
| CCOc1ccc2c(n1)CCN(C(=O)Nc1ccc(OC)cc1C)C2 | -5.05% (inactive) |  |  |
| Cc1ccc(CS(=O)(=O)N2CCC(C3CCNC3)CC2)cc1C (stereo not given) |  | 89.1 µM (active) |  |
| COCCN1CCOC[C@H]2CCN(C(=O)c3sc(C)nc3C)C[C@H]21 | 8.08% (inactive) |  |  |
| O=C(c1ccccc1)N1Cc2ccccc2CC2(CCCN2CC2CCNC2)C1 (stereo not given) |  | 79.4 µM (active) |  |
| CCc1cccc(C)c1NC(=O)CN1C(=O)C(c2ccccc2)=NC12CCCC2 | -26% (inactive) |  |  |
| O=C(NCc1c[nH]c2ncccc12)c1ccccc1F | -18.3% [at 172 µM] (inactive) |  |  |
| COc1ccccc1Nc1ccnc(N2CCN(C(=O)c3ccc(C(F)(F)F)cc3)CC2)n1 |  | 39.8 µM (active) |  |
| COc1ccc(C2Cn3nnc(-c4noc(-c5ccc(OC)cc5C)n4)c3CO2)cc1 (stereo not given) | -11.1% (inactive) |  |  |
| COCc1nc(C2CCN(C(=O)c3ccn[nH]3)C2)no1 (stereo not given) | -5.05% (inactive) |  |  |

| Compound | activity change, negative = cytotoxicity | Potency | outcome |
| --- | --- | --- | --- |
| Cc1ccc(OCCC2CCN(C(=O)CCN3C(=O)NC(C)(C)C3=O)C2)cc1 (stereo not given) | -19.8% (inactive) |  |  |
| COc1ccc(C(=O)NCCC2CCN(C(=O)Nc3cc(F)ccc3F)CC2)cc1 | -7.34% (inactive) |  |  |
| COc1cccc(-c2cc(C(=O)N3CCN(C(C)=O)CC3)c3cnn(C)c3n2)c1 | -18.6% (inactive) |  |  |
| O=C1[C@@H]2C[C@@H](CN2Cc2ccc3ccccc3n2)Oc2ccccc2N1Cc1ccccc1 |  | 44.7 µM (active) |  |
| Cc1nn(CCC#N)c(C)c1[C@@H]1C=C[C@@H](NS(=O)(=O)c2ccccc2)C1 | -9.74% [at 172 µM] (inactive) |  |  |
| N#Cc1ccc(S(=O)(=O)N2CC(n3cc(C(=O)NCc4ccccc4)nn3)C2)cc1 |  | 50.1 µM (active) |  |
| COc1ccccc1CN1CCc2nc(C3CC3)nc(-c3ccc(O)cc3)c2CC1 |  | 44.7 µM (active) |  |
| CSc1ccc(CNC(=O)c2cc3c(N4CCSCC4)nc(C)cn3n2)cc1 | -26% (inactive) |  |  |
| Cc1cc(C(=O)NCC2Cn3cccc3C(=O)N2CC(C)C)n(C)n1 (stereo not given) | -0.276% (inactive) |  |  |
| COC1C(=O)N(c2cccc(F)c2)C12CCN(C(=O)C1(c3ccccc3)CC1)CC2 (stereo not given) |  | 44.7 µM (active) |  |
| COc1cc(C(=O)N2CCCN(S(C)(=O)=O)c3ccccc32)cc(OC)c1OC | -13.2% (inactive) |  |  |
| O=C(CCc1ccc2c(c1)CNCCO2)NCC1CC1 |  |  | inactive |
| O=C(Nc1ccc(F)cc1)c1ccc2nc(-c3cccnc3)oc2c1 | -10.8% [at 172 µM] (inactive) |  |  |
| Cc1ccc(Cl)cc1NC(=O)N1C[C@@H](F)C[C@H]1C(=O)N1CCCCC1 | 0.438% (inactive) |  |  |
| O=C(Nc1ccc(Oc2ccccc2)cc1)O[C@@H]1CO[C@H]2[C@@H]1OC[C@@H]2NS(=O)(=O)c1cccs1 |  | 39.8 µM (active) |  |
| CCCc1nc(NCC(c2ccccn2)N2CCOCC2)c2cnn(C)c2n1 (stereo not given) | -0.509% (inactive) |  |  |
| COc1ccc(OC)c(CNC(=O)CC2C(=O)NCCN2CC=C(C)C)c1 (stereo not given) |  |  | inactive |
| COCc1cc(C[C@@H]2CC[C@H](O)[C@@H](CN(C)C)O2)no1 | 2.42% [at 230 µM] (inactive) |  |  |
| O=C1N2CCCC2CN1C1CCN(Cc2ccsc2)CC1 (stereo not given) | -3.09% [at 172 µM] (inactive) |  |  |
| O=C(NCCc1cnccn1)c1coc(COc2cccc(C(F)(F)F)c2)n1 | -2.53% (inactive) |  |  |
| Cc1ccc(S(=O)(=O)N2CCCC(CCC(=O)N(C)C)C2)cc1 (stereo not given) | -7.42% (inactive) |  |  |
| CC(C)Oc1cccc(-c2n[nH]c3c2CC(=O)N(Cc2ccccc2)C3)c1 | -22.1% [at 172 µM] (inactive) |  |  |
| c1ccc(-c2nc(C3CCOCC3)nn2CC2COCCO2)cc1 (stereo not given) | 4.62% (inactive) |  |  |
| O=C(c1ccc(N2CC3CC(C2)[C@H]2CCCC(=O)N2C3)nc1)N1CCCCC1 (stereo not given in full) | -4.66% (inactive) |  |  |
| CC(=O)Nc1ccc(S(=O)(=O)N[C@H]2CO[C@H]3[C@@H]2OC[C@@H]3n2nnnc2Oc2ccccc2)cc1 | -19.3% (inactive) |  |  |

| Compound | activity change, negative = cytotoxicity | Potency | outcome |
| --- | --- | --- | --- |
| CCN(C(=O)CCC(=O)N1CCc2c(c(-c3nncn3CC)nn2C)C1)c1ccccc1 | -5.93% (inactive) |  |  |
| Cc1cc(=O)n(CC(=O)Nc2cccc(Cl)c2C)c(N2CCc3ccccc3C2)n1 | 1.27% (inactive) |  |  |
| CC(C)C1=NOC2(CCN(C(=O)c3ccccc3F)C2)C1 (stereo not given) |  |  | inactive [at 172 µM] |
| O=C(N1CCN(c2cc(-c3ccc(Cl)cc3)[nH]n2)CC1)C1(c2ccccc2)CC1 |  | 44.7 µM (active) |  |
| O=C(Nc1cccc(F)c1)N1CCCC(CN2CCOCC2)CC1 (stereo not given) | -4.63% (inactive) |  |  |
| Cc1ccc(C(=O)NC2CCN(c3cc(-c4cccs4)[nH]n3)C2)cc1 (stereo not given) | -25.9% (inactive) |  |  |
| COc1ccc(OCC2CN(Cc3cccc(F)c3)[S+](=O)([O-])c3cccnc3O2)cc1 (stereo not given) |  | 28.2 µM (active) |  |
| O=C(NC[C@H]1Cn2c(-c3ccc(F)cc3)cnc2CO1)C1CC1 | -2.09% [at 172 µM] (inactive) |  |  |
| O=C1CC2(CCN(C(=O)c3ccccc3)C2)Nc2ccccc2N1 (stereo not given) | -16% (inactive) |  |  |
| COCCn1ccc2cc(C(=O)Nc3ccc4c(c3)C(=O)N3CCC[C@H]3C(=O)N4)ccc21 | 2.52% (inactive) |  |  |
| CC(=O)N1CCCC2(C1)CN(C)c1ccc(C(=O)NC3CC3)cc12 (stereo not given) | 4.11% [at 172 µM] (inactive) |  |  |
| COc1ccc(Cl)cc1S(=O)(=O)N1CCCC(CNC(=O)c2ccco2)C1 (stereo not given) | -23.9% (inactive) |  |  |
| COc1ccc(-c2ccc(C(=O)N3CCN(C(=O)c4cccc(Cl)c4)CC3)cc2)nn1 | -0.234% (inactive) |  |  |
| CN(C)CC1(O)CCC2(CCN(C(=O)c3ccc4ccccc4n3)CC2)CC1 | -3.02% (inactive) |  |  |
| COc1cccc(C(=O)N2C(C(=O)NC3CC3)COC23CCN(C(=O)c2ccc(F)cc2)CC3)c1 (stereo not given) | -9.44% (inactive) |  |  |
| COc1ccc(CCC(=O)N2CCCC(n3c(C)cnc3C3CCOCC3)C2)cc1 (stereo not given) | -23.1% (inactive) |  |  |
| COc1ccccc1Nc1ccnc(N2CCC(C(=O)NCc3cccc(Cl)c3)CC2)n1 |  | 39.8 µM (active) |  |
| O=C(Cn1nc2c(cc1=O)CCCC2)Nc1nc(-c2ccc3c(c2)OCCCO3)cs1 | 1.44% (inactive) |  |  |
| Cc1noc(-c2ccccc2OC2CCN(C(=O)c3cnccc3C)C2)n1 (stereo not given) | -0.104% (inactive) |  |  |
| O=C1Nc2cnccc2C2(CCN(C(=O)c3ccccc3F)C2)O1 (stereo not given) | -11.1% [at 172 µM] (inactive) |  |  |
| COc1ccc(C(=O)N2CCC(n3cc(-c4nc(C)no4)nn3)CC2)c(OC)c1 | -3.26% (inactive) |  |  |
| CN1CCC(N2CC[C@H](c3nc4ccccc4s3)C2)CC1 |  | 31.6 µM (active) |  |
| COCCn1ccc2c(NC(=O)Cn3nc4c(cc3=O)CCCC4)cccc21 | -23.3% (inactive) |  |  |
| O=C(O)CCc1cc2n(n1)CCCN(C(=O)CN1CCOC1=O)C2 | -3.14% (inactive) |  |  |
| Cc1nc(CCNS(=O)(=O)c2cccnc2)no1 | -4.92% (inactive) |  |  |

| Compound | activity change, negative = cytotoxicity | Potency | outcome |
| --- | --- | --- | --- |
| O=C(Cc1cccc(F)c1)Nc1cnc(-c2cccnc2)nc1 | -0.423% (inactive) |  |  |
| CNC(=O)[C@@H]1C[C@@H](n2cc(CN(C)C(=O)Nc3ccc(C)c(C)c3)nn2)CN1 | -17.4% (inactive) |  |  |
| C#CCNC(=O)C1CCN(Cc2ccccc2-c2ccccc2F)CC1 | -26.1% (inactive) |  |  |
| Cc1cc(=O)n(CC(=O)N2C[C@H](CO)C[C@H](CN(C)C)C2)nc1C | -2.93% (inactive) |  |  |
| NCC(=O)N1CCCC2(Cc3ccccc3CN2C(=O)c2cccc(Cl)c2)C1 (stereo not given) |  | 70.8 µM (active) |  |
| OC1CC(c2cc(N3CCC(c4nnc5n4CCCCC5)CC3)ncn2)C1 (stereo not given) |  |  | inactive |
| Cn1cc(CN2CC[C@H](c3nnc(-c4cccnc4)o3)C2)c2ccccc21 |  |  | inactive |
| CC(C)(Oc1nn(Cc2cccc(Cl)c2)c2ccccc12)C(=O)Nc1cccnc1 |  | 35.5 µM (active) |  |
| COc1cc(=O)n2c(c1C(=O)Nc1ccc(Cl)c(F)c1)CCCC2 | -15.7% (inactive) |  |  |
| O=C(NC[C@H]1O[C@@H](CO)[C@@H](O)[C@H]1N1CCOCC1)Nc1ccc(OC(F)(F)F)cc1 | 4.47% (inactive) |  |  |
| O=C(NCC1CCOCC1)Nc1cccc(Cl)c1 | 10.7% (inactive) |  |  |
| CCc1nc(-c2c3n(c(=O)n(CC(=O)NC4CCCCC4)c2=O)CCCC3)no1 | 4.44% (inactive) |  |  |
| O=C(NCCCN1CCCCC1)C1CCN(C(=O)N2CC3CC(C2)[C@H]2CCCC(=O)N2C3)CC1 (stereo not given in full) | 7.11% (inactive) |  |  |
| COCc1nnc2n1CCC(NC(=O)NCCc1ccccc1)CC2 (stereo not given) | -2.98% (inactive) |  |  |
| CCn1nccc1C(=O)N1CCC2(CC1)CC(N(Cc1ccc(F)cc1)C1CC1)CCO2 (stereo not given) |  | 39.8 µM (active) |  |
| Cc1nn(-c2ccccc2)c2c1C(C)N(C1CCCN(C(=O)c3ccccn3)C1)C2=O (stereo not given) |  |  | inactive |
| COC(=O)c1cccc2nc([C@H]3CCN(Cc4ccccc4)C3)oc12 |  | 79.4 µM (active) |  |
| Cc1ccc(CCN2CCCCC23Cc2ccccc2CN(C(=O)CCCC(=O)O)C3)cc1 (stereo not given) | 3.09% (inactive) |  |  |
| CCN1CCC(N2CC[C@H](CO)[C@H](N(C)C)C2)CC1 | -0.762% (inactive) |  |  |
| CN1CC(=O)N(c2cccc(F)c2)Cc2c(NC3CCNCC3)ncnc21 | 1.38% (inactive) |  |  |
| CCn1cnnc1CC1CCN(C(=O)c2cc(-c3ccc(F)cc3)nc3ccccc23)CC1 | -31.2% (inactive) |  |  |
| COc1ccccc1-c1ccc(CN2CCCCC2C(=O)NCc2cccc(Cl)c2)cc1 (stereo not given) |  | 22.4 µM (active) |  |
| Cc1nn(-c2ccc(C(C)C)cc2)c(C)c1[C@@H]1C=C[C@@H](NC(=S)NCC(C)C)C1 |  | 25.1 µM (active) |  |
| Cn1cc(-c2ccsc2)c2nc(CN3CCNC(=O)C3)cn2c1=O | -1.38% [at 172 µM] (inactive) |  |  |
| Cc1ccc(CN2CCN(c3nc4ccccc4o3)CC2CCO)cc1 (stereo not given) |  | 44.7 µM (active) |  |
